Source: the supplement of paper PMC12636033
± gives the standard deviation of the averaged measurements. In all, about 33,000 sequences were measured (“E-score (rank enrichment, -0.5 to 0.5)”: median about -0.0043, highest 2% from about 0.24 on). The entries come from a sample that favours the highest values as a whole.

The sequences below were run on 2Sp-muMax20 (muMax20 with two 2,6-bis(methyl)pyridine Cys staples) (assay: PBM 8-mer E-score (E-score (rank enrichment, -0.5 to 0.5)); higher = stronger preferential binding).
Procedure: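 Protein binding microarray (universal PBM chip covering all 10-mers in fixed probe flanks) with chemically synthesized human Max(13-93) bHLH-LZ analogs (not full-length Max) bearing noncanonical residues (hArg, Tha, Aib, Nle at 65) and aromatic Cys staples. Read-out per 8-mer (and its reverse complement): E-score (rank-based enrichment, -0.5 to 0.5) and Z-score of median probe intensity.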

Point of comparison: ATCGATCA, “PBM 8-mer E-score” value 0.0704 ± 0.044. Against it:
- AGCACCGC — lower, -0.216 ± 0.056
- ACTGGCGC — within error, 0.0318 ± 0.075
- CGCGACTC — within error, 0.0134 ± 0.05
- AGAAGTGC — lower, -0.15 ± 0.01
- AGTGTACA — within error, 0.138 ± 0.071
- TCGTGTCA — lower, -0.0282 ± 0.02
- ATTCGACA — within error, -0.0611 ± 0.091
- CGACTGCG — lower, -0.11 ± 0.012
- CGGAAGAC — lower, -0.286 ± 0.011
- CCTGGCTC — lower, -0.193 ± 0.028
- AGCTTATA — within error, 0.249 ± 0.15
- AGCTTATC — within error, 0.0357 ± 0.093
- CGCTTATA — within error, 0.116 ± 0.018
- CGTCTTTA — within error, 0.0497 ± 0.034
- CTGGGTGA — lower, -0.0861 ± 0.036
- TGCGCGCA — higher, 0.1734 ± 0.0016
- CCTTATTA — higher, 0.28 ± 0.003
- CCTTATTC — lower, -0.0629 ± 0.052
- GCTTATTA — higher, 0.172 ± 0.037
- ACTCCTAG — lower, -0.146 ± 0.087
- CGACATGC — within error, 0.0468 ± 0.0062
- ATAACACC — within error, 0.0871 ± 0.057
- ATAACAGG — lower, -0.0186 ± 0.03
- ATAACACG — higher, 0.269 ± 0.011
- ATAACACA — higher, 0.253 ± 0.075
- GTAACACA — higher, 0.183 ± 0.032
- CTAACACA — within error, 0.0336 ± 0.063
- ATCTAAGA — lower, -0.0722 ± 0.047
- TCGGAAGA — lower, -0.155 ± 0.038
- CGTTAACA — within error, 0.0471 ± 0.048
- TGTTAACA — higher, 0.2746 ± 0.0014
- AGTTAACA — within error, 0.145 ± 0.13
- AGCTTTTA — within error, 0.0891 ± 0.031
- CTATTAAA — within error, 0.141 ± 0.053
- ATATTAAG — higher, 0.16 ± 0.025
- TTATTAAA — within error, 0.166 ± 0.054
- ATATTAAT — higher, 0.318 ± 0.08
- ATATTAAA — higher, 0.2641 ± 0.001
- ATATTAAC — higher, 0.182 ± 0.0085
- GCCAGGGC — lower, -0.343 ± 0.022
- AAACGGTG — lower, -0.0442 ± 0.0089
- GGGCGTCA — within error, 0.12 ± 0.063
- CGAATTGA — higher, 0.141 ± 0.014
- CTGTACAA — within error, 0.0666 ± 0.029
- TTGTACAA — higher, 0.331 ± 0.11
- GTGTACAA — higher, 0.198 ± 0.029
- ACCGGTCC — lower, -0.324 ± 0.028
- TGACCTAA — lower, 0.00115 ± 0.0031
- CTCCCCCC — lower, -0.0388 ± 0.051
- CCACAGTA — within error, 0.0513 ± 0.067
- GTACCCGA — lower, -0.187 ± 0.12
- AATCATGT — higher, 0.239 ± 0.04
- AATCATGG — higher, 0.129 ± 0.0058
- AATCAGCC — within error, 0.0385 ± 0.041
- ACACATGT — higher, 0.326 ± 0.044
- AATCATGA — within error, 0.124 ± 0.13
- AATCAGCG — within error, -0.0281 ± 0.1
- AATCAGCT — higher, 0.279 ± 0.013
- ACACATGA — within error, 0.0699 ± 0.082
- AAACATGG — higher, 0.153 ± 0.0082
- AAACATGT — higher, 0.287 ± 0.008
- AAACATGA — within error, 0.0601 ± 0.067
- ACACATGG — higher, 0.194 ± 0.019
- ACGTTAAG — within error, 0.137 ± 0.027
- CGGTGTGC — lower, -0.209 ± 0.041
- CCCCACGC — within error, 0.095 ± 0.036
- AAATACTA — higher, 0.183 ± 0.026
- CCATCGAC — lower, -0.131 ± 0.028
- AATTCCCC — within error, 0.123 ± 0.015
- AATTCCCA — higher, 0.23782 ± 0.00023
- GATTCCCA — within error, 0.0167 ± 0.092
- GCTTAGTA — within error, 0.0418 ± 0.019
- AACCTCTG — lower, -0.064 ± 0.059
- AATTAAGA — higher, 0.214 ± 0.0075
- CATTAAGA — higher, 0.237 ± 0.056
- GATTAAGA — lower, -0.00249 ± 0.0063
- GACGACTA — within error, 0.138 ± 0.051
- CGACTCCC — lower, -0.0206 ± 0.024
- AGGGTCTG — lower, -0.168 ± 0.019
- CGTGATCC — lower, -0.0859 ± 0.026
- CGTGATCA — higher, 0.245 ± 0.036
- GGTGATCA — lower, 0.0137 ± 0.0046
- TGCTTACA — within error, 0.114 ± 0.016
- AACCACGC — within error, 0.0757 ± 0.035
- AACCACGA — within error, 0.118 ± 0.035
- ACCCACGA — lower, -0.0222 ± 0.03
- AACCACGT — higher, 0.288 ± 0.032
- ACCCACGC — higher, 0.138 ± 0.023
- ACCCACGT — higher, 0.284 ± 0.0034
- GAGGCCGC — lower, -0.291 ± 0.046
- ACAATAAT — higher, 0.275 ± 0.043
- ACAATAAG — higher, 0.1254 ± 0.001
- ACAATACA — within error, 0.0638 ± 0.061
- ATAATAAT — within error, 0.14 ± 0.084
- ACAATAAA — higher, 0.256 ± 0.012
- CCAATAAA — higher, 0.211 ± 0.035
- ACAATACC — higher, 0.273 ± 0.015
- ACAATACT — higher, 0.204 ± 0.069
- ACAATAAC — within error, 0.0634 ± 0.07
- CCGTTCAA — within error, 0.137 ± 0.026
- GAGCTGAA — within error, 0.0148 ± 0.13
- AACGCCCT — lower, -0.0766 ± 0.052
- AAGGTCAT — lower, -0.149 ± 0.0067
- AGAGCCCG — lower, -0.276 ± 0.012
- AATCAGGA — within error, 0.0255 ± 0.037
- CTATATAA — within error, 0.157 ± 0.081
- GTGTATAA — within error, 0.103 ± 0.024
- CTGTAGAA — within error, 0.0793 ± 0.045
- CGATATAG — within error, 0.116 ± 0.068
- ATATATAA — higher, 0.328 ± 0.032
- CGATATAA — higher, 0.24 ± 0.0019
- ATGTAGAA — higher, 0.246 ± 0.053
- GTATATAA — higher, 0.125 ± 0.0038
- ATGTATAA — higher, 0.277 ± 0.046
- CTGTATAA — higher, 0.19 ± 0.035
- CGATATAC — within error, 0.0494 ± 0.11
- ATGTAGAG — within error, 0.0603 ± 0.063
- ACAAACGC — lower, -0.0614 ± 0.035
- CACAAATC — within error, 0.052 ± 0.071
- AGAGGGAG — within error, 0.112 ± 0.027
- ATGGGCAG — within error, 0.0154 ± 0.02
- AGTCTCTA — within error, 0.0513 ± 0.038
- GGCGAACA — within error, -0.00568 ± 0.13
- ATACACCC — lower, -0.00554 ± 0.027
- TTATATAA — higher, 0.282 ± 0.044
- ATATATAT — within error, 0.116 ± 0.091
- ATATAGTA — higher, 0.231 ± 0.019
- ATATAGTC — higher, 0.238 ± 0.069
- CTATAGTC — within error, 0.0602 ± 0.045
- ATATATAC — higher, 0.252 ± 0.015
- GTATATAC — within error, 0.0149 ± 0.075
- CTATATAC — higher, 0.204 ± 0.022
- TGATATAA — higher, 0.232 ± 0.064
- GAGCTTCC — within error, -0.0166 ± 0.072
- CGCGAGGC — lower, -0.0315 ± 0.0085
- ATCTACCA — within error, 0.119 ± 0.038
- CCAATGGG — lower, -0.162 ± 0.09
- GGTTGCAA — within error, 0.0477 ± 0.016
- GCCAGTCC — lower, -0.152 ± 0.14
- GCGGCCAC — lower, -0.292 ± 0.061
- CAAATGAC — lower, -0.036 ± 0.036
- AGCCTTTG — lower, -0.0519 ± 0.04
- CATGCTCG — within error, 0.116 ± 0.052
- ACAGCCAC — within error, -0.0111 ± 0.073
- AAGGCCTA — within error, 0.00342 ± 0.048
- AAGGCCGG — lower, -0.146 ± 0.023
- AAGGCCGC — lower, -0.0467 ± 0.032
- AAGGCCTT — higher, 0.293 ± 0.052
- AAGGCCTG — lower, -0.212 ± 0.061
- AAGGCCGT — higher, 0.284 ± 0.012
- ATGTGGCG — within error, 0.0809 ± 0.017
- CTACCCTC — within error, 0.0414 ± 0.062
- CTCCCAAA — within error, 0.143 ± 0.084
- GCTGTTCA — within error, 0.0277 ± 0.084
- CGACGTGC — within error, 0.00092 ± 0.063
- CCACGTCC — lower, -0.117 ± 0.06
- CAACGTGG — within error, 0.0662 ± 0.077
- CCACGTAG — lower, -0.11 ± 0.053
- CCACGTGC — higher, 0.431 ± 0.00066
- CCACATGA — higher, 0.241 ± 0.053
- CCACGTTC — lower, -0.0572 ± 0.027
- GCACGTTA — within error, 0.113 ± 0.039
- CCACGTGG — higher, 0.455 ± 0.021
- GCACATGA — higher, 0.151 ± 0.036
- CCACGTTA — higher, 0.252 ± 0.044
- CCACATGG — higher, 0.161 ± 0.014
- ATACCCAC — higher, 0.197 ± 0.059
- CACGGCCC — lower, -0.216 ± 0.024
- GCAACGGA — within error, 0.0572 ± 0.11
- AGGAGAGA — lower, -0.134 ± 0.081
- GATTGGGC — lower, -0.0399 ± 0.037
